Holding throughout (experiment): NCI-60 one-dose screen, 48 h (100 = growth as untreated, 0 = no growth, -100 = all killed)
What all share (conditions): 10 µM unless noted

The test system of assay [1] is HOP-62 NSCLC.
In assay [2] the test system is NCI-H460 lung.
The subject of assay [3] is A549/ATCC NSCLC.
Assay [4] has as its system 786-0 renal.
Assay [5] has as its system DU-145 prostate.
Assay [6] has as its system MALME-3M melanoma.
Assay [7] relates to RXF 393 renal.
Assay [8] deals with SF-295 CNS.
Assay [9] deals with UACC-257 melanoma.
Assay [10] deals with M14 melanoma.
Assay [11] relates to SNB-19 CNS.
Assay [12] relates to SK-MEL-2 melanoma.
In assay [13] the test system is UO-31 renal.
Assay [14] has as its system A498 renal.
In assay [15] the test system is HL-60(TB) leukemia.
Assay [16] has as its system RPMI-8226 leukemia.
Assay [17] relates to OVCAR-5 ovarian.
The subject of assay [18] is OVCAR-4 ovarian.
Assay [19] concerns T-47D breast.
Assay [20] has as its system HCC-2998 colon.

The structures appear in SMILES notation. The panel holds about 83,000 compounds, 20% with a hit somewhere; the sample as a whole holds those more often.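 Step 1: grow cells in 96-well plates. Step 2: add test compound at a single concentration. Step 3: incubate 48 h. Step 4: record percent growth.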 Unmarked numbers belong to inactive results. Calls of active or inactive are those of the source. The calls were made as follows: active = growth percent below 10; inactive = the rest.

As to `N#[N+]c1nc2nc(N)[nH]c(=O)c2[nH]1`, the growth in assay [1] was 92.5%; in assay [2], 101%; in assay [3] it was 89.8%; in assay [4], 102%; in assay [5], 105%; in assay [6], 107%. The growth is 111% in [7]; 101% in assay [8]; 88.8% in assay [9]; 100% in assay [10]; 99.8% in [11]; 101% in assay [12]. Also, the growth in [13] is 72%; in [14], 107%; in [15], 100%; in assay [16] it was 97%; in [17] it was 104%; in assay [18], 105%. Besides, the growth was 100% in [19] and 104% in assay [20].
On to `CC(=O)O[C@H]1CCC2C3CCC4=C/C(=N/O)CCC4(C)C3CCC21C` (stereo not given in full), for which the growth in [1] was 93.4%; in assay [2], 89.6%; in [3] it was 99.7%; in assay [4] it was 76.9%; in assay [5], 93.1%; in assay [6], 94.3%. For the same compound, the growth in assay [7] is 102%; in assay [9], 114%; in assay [10] it was 79.9%; in assay [11], 90.7%; in [12], 85.4%; in assay [13], 65.1%. The growth in assay [14] is 53.1%; in assay [15], 23.1%; in assay [16], 89.4%; in assay [17], 99.5%; in [19] it was 95.6%; in assay [20], 83.9%.
As for `N#CC1c2ccccc2C=CN1C(=O)c1ccc(N(CCCl)CCCl)cc1` (stereo not given), the growth in assay [1] was 91.1%; in [2] it was 111%; in [3] it was 79%; in assay [4] it was 107%; in [5], 111%; in [6], 85.4%. Also, the growth in [7] is 89.7%; in [8], 90.6%; in assay [9], 81.5%; in [10], 116%; in assay [11], 82.4%; in [12] it was 104%. In addition, the growth is 71% in [13]; 106% in assay [14]; 65.9% in [15]; 69.2% in assay [16]; 98.6% in [17]; 96.7% in [18]. Moreover, the growth is 65.3% in assay [19] and 101% in [20].
Regarding `Cc1ccc2oc(=O)c3c(c2c1)OC(N)=C(C#N)C3c1ccco1` (stereo not given), the growth in assay [2] was 105%; in assay [3], 97%; in [4] it was 102%; in assay [5] it was 103%; in assay [6] it was 99%; in [8] it was 98%. Moreover, the growth was 96.6% in assay [9]; 96.9% in [11]; 112% in assay [12]; 77.7% in assay [13]; 105% in assay [14]; 113% in assay [15]. For the same compound, the growth in assay [16] was 100%; in [17] it was 102%; in assay [18], 114%; in assay [20] it was 109%.
In the case of `NCCc1cc(O)c(O)cc1O`, the growth was 105% in [1]; 112% in [2]; 100% in [3]; 99.9% in assay [4]; 112% in assay [5]; 113% in [7]. Moreover, the growth in assay [8] was 106%; in [9] it was 102%; in assay [10], 99.6%; in assay [11] it was 100%; in [12], 101%; in assay [14], 122%. The growth in assay [15] is 103%; in assay [16] it was 48.4%; in assay [18], 99.5%; in assay [19], 100%; in assay [20], 103%.
With `O=S(=O)(F)c1ncnc2nc[nH]c12`, the growth in assay [1] was 86.5%; in [2], 103%; in [3], 98.5%; in [4], 97.6%; in assay [6] it was 100%; in [7] it was 101%. The growth in [8] is 104%; in assay [9] it was 105%; in assay [10] it was 100%; in assay [11] it was 93.4%; in assay [12], 85.8%; in assay [13] it was 66.9%. For the same compound, the growth in [14] is 97.2%; in assay [15] it was 97.2%; in [17], 90.7%; in assay [18] it was 102%; in assay [19], 91.3%; in assay [20], 101%.
For the compound `CNC(=O)Oc1cccc(OC)c1`, the growth is 115% in [2]; 106% in [3]; 107% in assay [4]; 115% in assay [5]; 115% in assay [6]; 111% in [7]. The growth in [8] was 121%; in assay [9], 112%; in assay [10] it was 107%; in [11], 103%; in [12], 89.8%; in assay [13] it was 97.5%. For the same compound, the growth in assay [14] is 87.8%; in assay [16], 109%; in [17] it was 113%; in assay [18] it was 105%; in assay [19], 108%; in assay [20], 105%.
As to `CC1(CF)NC(=O)NC1=O` (stereo not given), the growth in assay [1] is 107%; in assay [2], 112%; in assay [3], 113%; in assay [4], 97.6%; in assay [5], 116%; in assay [7], 121%. Besides, the growth in assay [8] was 118%; in assay [9], 97.2%; in [10], 104%; in assay [11], 97.9%; in assay [12] it was 121%; in [14] it was 105%. Also, the growth in assay [16] is 108%; in assay [20], 102%.
Turning to `CC(=O)O[C@H]1CCC2(C)C(=CCC3C2CCC2(C)/C(=N/OC(=O)c4ccc(N(CCCl)CCCl)cc4)CCC32)C1` (stereo not given in full), the growth in [1] was -60.8% (active); in assay [2], 21%; in assay [3], 2.05% (active); in assay [4], 47.6%; in assay [5] it was 78.7%; in assay [6], 92.2%. The growth in [7] is 44.1%; in [8], 63.5%; in assay [9] it was 97.2%; in assay [10], 59.4%; in assay [11] it was 37.7%; in assay [12], 99.2%. Besides, the growth was -11.9% (active) in [13]; 57% in [14]; 17.5% in [15]; 26.6% in assay [16]; 81.7% in assay [17]; 17.7% in assay [19]. Further, the growth in assay [20] is 80.3%.

Source of the values: PubChem BioAssay (NCI).
